Compounds without any hit were thinned out: in the full panel of roughly 79,000, 15% have a hit. Calls of active or inactive are those of the source. Cut-off read from the data, not from the text of the source: active = growth inhibition above about 70%; inactive = the rest.
How the values were obtained:
[1] = NCI Yeast Anticancer Drug Screen. Data for the rad52 strain (AID 147);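 note: 0% = growth of vehicle-treated control cultures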; conditions: S. cerevisiae rad52 mutant growth inhibition, active compounds read high
Summary of the method: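 Yeast strain carrying a DNA damage repair alteration was exposed to test compounds. Growth inhibition was measured relative to vehicle-treated controls.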

[2] = NCI Yeast Anticancer Drug Screen. Data for the wt1 strain (AID 149);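 note: 0% = growth of vehicle-treated wt1 cultures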; conditions: S. cerevisiae wt1 strain (SPY 50644) growth inhibition, active compounds read high
Summary of the method: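 Growth inhibition read against vehicle controls after compound exposure of the wt1 yeast strain.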

[3] = NCI Yeast Anticancer Drug Screen. Data for the rad50EPP+ strain (AID 151);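 note: 0% = growth of vehicle-treated control cultures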; conditions: S. cerevisiae rad50 mutant strain, active compounds read high
Summary of the method: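 Yeast strain carrying rad50 alteration (rad50EPP+) exposed to compounds; growth inhibition measured relative to vehicle-treated controls.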

[4] = NCI Yeast Anticancer Drug Screen. Data for the rad50 strain (AID 155);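 note: 0% = growth of vehicle-only cultures of the same strain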; conditions: S. cerevisiae rad50 strain growth inhibition, active compounds read high
Summary of the method: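 Readout: growth inhibition relative to vehicle-treated cultures. Compound exposure was carried out in a genetically defined yeast strain deficient in DNA damage repair.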

[5] = NCI Yeast Anticancer Drug Screen. Data for the mec2-1 strain (AID 157); conditions: S. cerevisiae mec2-1 strain, active compounds read high
Summary of the method: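 mec2-1 yeast strain, carrying an alteration in DNA damage repair or cell cycle control, was exposed to compounds; growth inhibition was measured relative to vehicle-treated controls.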

[6] = NCI Yeast Anticancer Drug Screen. Data for the rad14 strain (AID 159);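 note: 0% = growth of vehicle-treated control cultures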; conditions: S. cerevisiae rad14 strain growth inhibition, active compounds read high
Summary of the method: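 Growth inhibition vs vehicle controls; genetically altered yeast strain (DNA damage repair defect) treated with test compounds.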

[7] = NCI Yeast Anticancer Drug Screen. Data for the sgs1 mgt1 strain (AID 161);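 note: 0% = growth of cultures given vehicle only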; conditions: S. cerevisiae sgs1 mgt1 strain, active compounds read high
Summary of the method: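 Yeast cells carrying a defined DNA-repair defect were exposed to test compounds. Growth inhibition was measured relative to vehicle-treated controls.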

[8] = NCI Yeast Anticancer Drug Screen. Data for the CLN2oe strain (AID 163);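 note: 0% = growth of vehicle-only control cultures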; conditions: S. cerevisiae CLN2oe strain, active compounds read high
Summary of the method: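 Yeast cells carrying a defined cell-cycle control alteration were exposed to test compounds. Growth inhibition was scored against vehicle-treated control cultures.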

[9] = NCI Yeast Anticancer Drug Screen. Data for the cln2 rad14 strain (AID 165);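 note: 0% = growth equal to vehicle treated cultures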; conditions: S. cerevisiae cln2 rad14 strain, active compounds read high
Summary of the method: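 Yeast carrying cln2 and rad14 alterations (cell cycle control and DNA damage repair) were exposed to compounds. Growth inhibition was measured against vehicle-treated controls.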

[10] = NCI Yeast Anticancer Drug Screen. Data for the bub3 strain (AID 167); conditions: S. cerevisiae bub3 mutant strain, active compounds read high
Summary of the method: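 Readout: yeast growth inhibition, expressed relative to vehicle-only wells. The test organism is a mutant strain from a panel with lesions in DNA repair or checkpoint genes.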

[11] = NCI Yeast Anticancer Drug Screen. Data for the wt2 strain (AID 169);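 note: 0% = growth of vehicle-treated yeast cultures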; conditions: S. cerevisiae wt2 strain growth inhibition, active compounds read high
Summary of the method: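 Yeast cells were exposed to test compounds, and growth inhibition was measured relative to vehicle-treated controls.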

[12] = NCI Yeast Anticancer Drug Screen. Data for the mlh1 strain (AID 171);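 note: 0% = growth of vehicle-treated control cultures of the same strain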; conditions: S. cerevisiae mlh1 strain growth inhibition, active compounds read high
Summary of the method: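 Yeast carrying a defined genetic alteration in DNA damage repair or cell cycle control were exposed to test compounds. Growth inhibition was measured relative to vehicle-treated controls.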

[13] = NCI Yeast Anticancer Drug Screen. Data for the sgs1 strain (AID 173);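 note: 0% = growth of vehicle-only control cultures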; conditions: S. cerevisiae sgs1 mutant, active compounds read high
Summary of the method: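 Yeast mutant strains carrying defined defects in DNA damage repair or cell cycle control were exposed to test compounds. Growth inhibition was scored against vehicle-treated controls.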

[14] = NCI Yeast Anticancer Drug Screen. Data for the mlh1 rad18 strain (AID 175); conditions: S. cerevisiae mlh1 rad18 strain growth inhibition, active compounds read high
Summary of the method: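 Growth inhibition of the yeast strain was measured after compound exposure and expressed relative to vehicle-treated controls. The strain carries defined defects in DNA damage repair.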

[15] = NCI Yeast Anticancer Drug Screen. Data for the rad18 strain (AID 177); conditions: S. cerevisiae rad18 mutant growth inhibition, active compounds read high
Summary of the method: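 Yeast carrying a defined DNA damage repair alteration were exposed to compounds. Growth inhibition was expressed relative to vehicle-treated controls.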

[16] = at 5.0 µM (retest, dose inferred, filed as 0.5)
[17] = at 50.0 µM (retest, dose inferred, filed as 5.0)

Measured: growth inhibition

CC(C)(C)c1ccc(O)c(C(c2ccc([N+](=O)[O-])cc2)c2cc(C(C)(C)C)ccc2O)c1
active: [1]; at 33.0 µM 79% | [1]; at 100.0 µM 84% | [2]; at 33.0 µM 81% | [2]; at 100.0 µM 90% | [4]; at 33.0 µM 85% | [4]; [17] 88% | [4]; at 50.0 µM 84.3% | [4]; at 100.0 µM 92% | [5]; at 33.0 µM 85% | [5]; [17] 94% | [5]; at 50.0 µM 89% | [5]; at 100.0 µM 92% | [6]; at 33.0 µM 71% | [6]; at 100.0 µM 90% | [7]; [17] 93% | [8]; at 33.0 µM 80% | [8]; at 100.0 µM 91% | [9]; [17] 93% | [9]; at 50.0 µM 82.8% | [10]; at 33.0 µM 88% | [10]; [17] 94% | [10]; at 50.0 µM 84.2% | [10]; at 100.0 µM 92% | [11]; at 33.0 µM 81% | [11]; at 100.0 µM 83% | [12]; at 33.0 µM 90% | [12]; at 100.0 µM 93% | [13]; at 33.0 µM 82% | [13]; at 100.0 µM 93% | [14]; [17] 93% | [14]; at 50.0 µM 80.2% | [15]; at 33.0 µM 70% | [15]; at 100.0 µM 88%
inactive: [1]; at 1.2 µM 29% | [1]; at 3.7 µM 24% | [1]; at 11.0 µM 57% | [2]; at 1.2 µM -2% | [2]; at 3.7 µM -4% | [2]; at 11.0 µM 42% | [3]; at 1.2 µM 7% | [3]; at 3.7 µM -8% | [3]; at 11.0 µM -24% | [3]; at 33.0 µM -14% | [3]; at 100.0 µM -10% | [4]; at 1.2 µM 19% | [4]; at 3.7 µM 14% | [4]; [16] 21% | [4]; at 11.0 µM 61% | [5]; at 1.2 µM -1% | [5]; at 3.7 µM 14% | [5]; [16] 7% | [5]; at 11.0 µM 57% | [6]; at 1.2 µM -9% | [6]; at 3.7 µM -24% | [6]; at 11.0 µM 14% | [7]; [16] 29% | [7]; at 50.0 µM 29.1% | [8]; at 1.2 µM 2% | [8]; at 3.7 µM 19% | [8]; at 11.0 µM 38% | [9]; [16] 43% | [10]; at 1.2 µM 9% | [10]; at 3.7 µM 16% | [10]; [16] 33% | [10]; at 11.0 µM 53% | [11]; at 1.2 µM -16% | [11]; at 3.7 µM -19% | [11]; at 11.0 µM 46% | [12]; at 1.2 µM 12% | [12]; at 3.7 µM 6% | [12]; at 11.0 µM 29% | [13]; at 1.2 µM 22% | [13]; at 3.7 µM 13% | [13]; at 11.0 µM 40% | [14]; [16] 36% | [15]; at 1.2 µM 21% | [15]; at 3.7 µM 41% | [15]; at 11.0 µM 57%

Reference: PubChem BioAssay (NCI)
